Data taken from PubChem BioAssay AID463173 (ICCB-Longwood Screening Facility, Harvard Medical School, 2010).
About 4,300 (8.3%) of roughly 52,000 compounds were called active. Rule as the data show it: active = survival mostly below about 52% (no sharp cut-off); inactive = mostly above about 56%. This excerpt belongs to a sample that is enriched for actives.

The compounds below were run on DeltatarO mutant (assay: growth inhibition of S. aureus wild type versus tarO mutant, primary screen, teichoic acid synthesis inhibitors, RN4220, OD600 (AID 463173)). Conditions: OD600, 18 h, active compounds read low, screened at 18.75 µg/mL (by protocol).

Structure (SMILES)	survival
COc1ccc(C2CC(=O)Nc3cc4c(cc32)OCO4)c(OC)c1 (stereo not given)	80% (inactive)
O=C(CSc1nc2ccccc2n1Cc1ccccc1)Nc1ccccn1	81% (inactive)
Cc1cc(C)c2c(=O)c3c(oc2c1)C(=O)N(Cc1ccco1)C3c1ccccc1F (stereo not given)	106% (inactive)
Cc1ccc2c(c1)N(C(=O)N1CCC(C(=O)NCc3ccccc3F)CC1)CC(C)O2 (stereo not given)	79% (inactive)
COc1ccc(C)cc1NC(=O)CN1C(=O)COc2ccc(S(=O)(=O)N3CCC(C)CC3)cc21	69% (inactive)
CCOc1ccccc1NC(=O)Cn1c(=O)ccc2cc(S(=O)(=O)N3CCC(C)CC3)ccc21	55% (inactive)
Cc1c(NC(=O)C(C)(C)Oc2ccc(Cl)cc2)cccc1-c1nc2ccccc2o1	2% (active)
CCc1nc(-c2cc(S(=O)(=O)N3CCN(c4ccccc4OC)CC3)ccc2OC)no1	42% (active)
COc1ccc(S(=O)(=O)c2c(O)c3ccc(C(=O)NCc4ccc(F)cc4)cc3[nH]c2=O)cc1	108% (inactive)
COc1ccc(-c2nc3ccccc3o2)cc1NC(=O)c1cccnc1	45% (active)
COc1ccc2oc(=O)c(C(=O)N3CCN(c4cc(Cl)ccc4Cl)CC3)cc2c1	48% (active)
COc1cc([C@@H]2Nc3c(F)cccc3[C@@H]3C=CC[C@@H]32)cc(Br)c1OC	55% (inactive)
CCOC(=O)c1cccc(NS(=O)(=O)c2cc(-c3cnc(C4CC4)o3)ccc2C)c1	90% (inactive)
COc1ccc(S(=O)(=O)C(C)(C)C)cc1	78% (inactive)
Cc1ccc(Nc2c(-c3c[nH]c4ccccc34)nc3ccccn23)cc1	114% (inactive)
Cc1cc(Cl)ccc1-n1c(CCC(=O)O)ccc1-c1cccs1	47% (active)
O=C(O)CCN1CCCC1	78% (inactive)
Cc1cc(C)cc(NC(=O)Cn2c(=O)n(CC(=O)NCCc3ccccc3)c(=O)c3ccccc32)c1	62% (inactive)
O=C(NC1=NCCS1)c1ccccc1	101% (inactive)
Cc1ccc(C)c(NC(=O)CCn2cnnn2)c1	148% (inactive)
CC(C)c1ccc(C(=O)Nc2cccc3cccnc23)cc1	-1% (active)
Cc1ccc(C)c(N/C=C(\C#N)c2nc3ccccc3o2)c1	95% (inactive)
CC(=O)N1CCOc2cc(S(=O)(=O)NCc3ccccc3Cl)c(Cl)cc21	76% (inactive)
COc1ccc(-c2noc(-c3nnn(-c4ccc(C(C)C)cc4)c3C)n2)cc1OC	67% (inactive)
CCOc1ccc(NC(=O)CCNS(=O)(=O)c2cccs2)cc1	51% (inactive)
COc1ccc(CCNC(=O)c2ccc3c(c2)N(Cc2cccc(Cl)c2)C(=O)CS3)cc1OC	54% (active)
O=C(CSCc1ccc(F)cc1)N1CCN(c2ccccc2F)CC1	102% (inactive)
COc1ccccc1N1CCN(C(=O)c2cc(-c3ccccc3O)on2)CC1	61% (inactive)
CCOc1ccc2nc3c(cc2c1)CN(CCO)C(=Nc1cccc(OC)c1)S3	47% (active)
CCOc1ccc(NC(=O)c2cc3sc(Cl)cc3n2CC)cc1	84% (inactive)
